Compound activity: PubChem BioAssay, National Center for Advancing Translational Sciences (NCATS)
hNpr1 antagonist = human Npr1 receptor antagonism; Potency, µM (doses to about 46.3 µM), most hits filed as inhibitors; HEK293 hNpr1 GloSensor cGMP, ANP-stimulated luminescence; 1.6% of 76,000 active; P16066; calls by dose curve; also: nearly all actives have a fitted effect of over 60% in size
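HEK293 cells stably expressing human Npr1 and cGMP GloSensor pGS-40F, loaded 2 h with 2% GloSensor reagent, given compound 30 min at room temperature. Luminescence read before and 20 min after 0.1 nM hNppA.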
HEK293 viab = counter-screen for SNCA expression inhibitors: cell viability | HEK-293-SNCA-luc viability, GF-AFC fluorescence, 24 h | 0.12% of 150,000 active | Potency, µM (doses to about 57.1 µM), hits mostly cytotoxic; also: nearly all actives have a fitted effect of over 30% in size
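Cytotoxicity counterscreen: after 24 h compound treatment of genome-edited SNCA-luciferase HEK-293 cells, live-cell protease substrate GF-AFC read by fluorescence after 30 min; activity scaled between DMSO (0%) and medium-only (-100%), curves Hill-fitted.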
HEK cytotox = kills HEK 293 cells; AID 1345083; 6.6% of 94,000 active; HEK 293 viability, ATP luminescence (CellTiter-Glo), 48-72 h; Potency, µM (doses to about 115 µM), usual class: inhibitors; also: nearly all actives have a fitted effect of over 60% in size
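Viability of HEK 293 cells, plated at 250 cells/well, was judged by cellular ATP after compound treatment for 48 or 72 hr. Luminescence was imaged 10 min after CellTiter-Glo addition at room temperature.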
3T3 cytotox = NIH 3T3 cell cytotoxicity. NIH 3T3 viability, CellTiter-Glo ATP luminescence, 48-72 h. 4.3% of 94,000 active. Potency, µM (titrated, usually from 96.7 µM), actives largely listed as inhibitors. AID 1345082; also: nearly all actives have a fitted effect of over 55% in size
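NIH 3T3 cells at 400 cells/well received 23 nL of compound by pintool and were incubated 48 or 72 h at 37 °C. Viability was read as ATP-coupled CellTiter-Glo luminescence.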
FLuc inh = blocks purified firefly luciferase enzyme activity | P08659 | AID 1347043 | purified P. pyralis luciferase, luminescence, biochemical | Potency, µM (highest dose often 115 µM), actives largely listed as inhibitors | 2.5% of 76,000 active; also: nearly all actives have a fitted effect of over 65% in size
Target sequence (P08659 whole entry, looked up): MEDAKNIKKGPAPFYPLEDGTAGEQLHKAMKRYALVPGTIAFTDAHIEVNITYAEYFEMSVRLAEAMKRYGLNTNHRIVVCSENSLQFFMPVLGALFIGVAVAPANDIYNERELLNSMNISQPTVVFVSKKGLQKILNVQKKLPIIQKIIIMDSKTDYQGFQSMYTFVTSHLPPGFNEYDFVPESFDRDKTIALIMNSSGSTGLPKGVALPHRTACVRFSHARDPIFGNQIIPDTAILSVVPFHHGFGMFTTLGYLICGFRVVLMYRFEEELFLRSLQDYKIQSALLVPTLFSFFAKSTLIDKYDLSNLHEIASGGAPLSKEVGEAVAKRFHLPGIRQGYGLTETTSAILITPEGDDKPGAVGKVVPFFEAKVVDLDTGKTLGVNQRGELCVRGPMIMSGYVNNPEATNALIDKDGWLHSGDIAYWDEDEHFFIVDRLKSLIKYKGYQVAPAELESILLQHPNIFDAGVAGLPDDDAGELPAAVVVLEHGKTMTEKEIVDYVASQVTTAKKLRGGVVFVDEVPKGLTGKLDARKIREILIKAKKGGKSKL
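Inhibitors were tested against purified firefly luciferase in a biochemical, low-substrate format (both substrates at 10uM) and luminescence measured with a CCD imager.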
SNCA expr inhib = inhibitors of alpha-synuclein (SNCA) gene expression | HEK-293 SNCA-luciferase knock-in, luminescence, 24 h | Potency, µM (top dose mostly 57.2 µM), usual class: inhibitors | 0.17% of 140,000 active; also: nearly all actives have a fitted effect of over 45% in size
NPR1 antag cnf = hNpr1 antagonism, confirmation assay | 76% of 1,400 active | Potency, µM (titrated, usually from 57.6 µM), actives largely listed as inhibitors | shares compounds with hNpr1 antagonist | HEK293 hNpr1 cGMP GloSensor luminescence, ANP-stimulated; calls by dose curve; also: nearly all actives have a fitted effect of over 70% in size
Npr2 selectivity = antagonizes human Npr2, subtype selectivity check. shares compounds with hNpr1 antagonist. HEK293 hNpr2 GloSensor cGMP luminescence, CNP-stimulated. Potency, µM (series often up to 57.6 µM), most hits filed as inhibitors. 67% of 1,400 active. AID 1347046; calls by dose curve; also: nearly all actives have a fitted effect of over 70% in size
FLuc inh counter = inhibits firefly luciferase, false Npr1 antagonist flag; shares compounds with hNpr1 antagonist; purified FLuc enzyme, luminescence, Km substrate; Potency, µM (series often up to 57.6 µM), most hits filed as inhibitors; 0.7% of 1,400 active
GloSensor ctrl = reduces cGMP signal in GloSensor control cells; HEK293 GloSensor cGMP, SNP-stimulated, luminescence; Potency, µM (series often up to 57.6 µM), usual class: inhibitors; 69% of 1,400 active; shares compounds with hNpr1 antagonist; calls by dose curve; also: nearly all actives have a fitted effect of over 70% in size
Numbers stand for hits; n = inactive; u = inconclusive; x = no result shown; [ ] = another dose, or the depositor's remark. This is a sample that favours compounds with a hit; in the whole collection about 7.4% have one here. Unless noted, calls follow the shape of the dose curve; as a rule, active = well fitted curve in the direction sought with a large enough effect; inconclusive = small, poorly fitted or top-dose-only effect, or another doubt; inactive = no such curve, though single readings can be large; an effect the other way counts as inactive or inconclusive.

SMILES | hNpr1 antagonist | HEK293 viab | HEK cytotox | 3T3 cytotox | FLuc inh | SNCA expr inhib | NPR1 antag cnf | Npr2 selectivity | FLuc inh counter | GloSensor ctrl
CC1(C)CC[C@]2(C(=O)O[C@@H]3O[C@H](CO)[C@@H](O)[C@H](O)[C@H]3O)CC[C@]3(C)C(=CCC4[C@@]5(C)C[C@H](O)[C@H](O[C@@H]6OC[C@@H](O)[C@H](O)[C@H]6O)[C@@](C)(CO)C5CC[C@]43C)C2C1 (stereo not given in full) | x | n[12.5 µM] | x | x | x | x | x | x | x | x
Cc1nn2c(c1-c1ccccc1C(C)C)N(C(=O)Cc1ccccn1)CCC2 | n | u | u | u | n | u | x | x | x | x
O=C(Cc1c[nH]c2ncc(-c3ccccc3Oc3ccccc3)cc12)NCc1cccnc1 | 28µM | n | u | u | n | u | 22µM | 22µM | n | 20µM
CCOc1ccccc1C(=O)N1CCc2[nH]nc(C(=O)NCCCc3ccccc3)c2C1 | u | n | 22µM | u | n | n | 24µM | u | n | 19µM
Cc1nc(N2CCN(C(=O)Cc3cccs3)CC2)cc(C(F)(F)F)n1 | n | n | u | n | n | u | x | x | x | x
CC1=NS(=O)(=O)N(C)C=C1C(=O)OCc1nc(C2CCCCC2)no1 | 13µM | n | n | u | n | n | 22µM | u | n | 17µM
NC(=O)Cc1c[nH]c2ncc(-c3ccccc3Oc3ccccc3)cc12 | 25µM | n | u | u | n | u | 35µM | 35µM | n | 20µM
CC(=O)NCC(=O)N1Cc2ccccc2CC2(CCN(CC3CCOCC3)CC2)C1 | x | n | n | n | x | n | x | x | x | x
c1ccc2sc(CCCn3cc(-c4cncnc4)nn3)nc2c1 | n | n | n | n | n | n | x | x | x | x
COc1ccc(-c2nnc(C[C@@H]3C[C@@H](C(C)C)[C@H](CNC(=O)c4ccc(F)cc4)C=C3C)o2)cc1 | u | u | u | u | n | u | u | n | n | u
COc1ccccc1-c1nnc([C@H]2CCN(CC(C)C)C2)o1 | n | n | n | n | n | n | x | x | x | x
CC1=NS(=O)(=O)N(C)C=C1C(=O)OCc1nc(Cc2ccc(C)cc2)no1 | 11µM | n | n | n | n | n | 22µM | u | n | 19µM
CC(C)(Oc1nn(Cc2cccc(Cl)c2)c2ccccc12)C(=O)NCCc1cnc[nH]1 | 22µM | u | u | u | n | n | 28µM | 25µM | n | 25µM
O=C(COc1ccccc1Cl)Nc1nc(-c2ccc(F)cc2)ns1 | x | n | x | x | x | n | x | x | x | x
COc1ccc(C(=O)N2CCN(c3cc(-c4cccs4)[nH]n3)CC2)c(C)c1 | 11µM | n | 50µM | u | n | n | 19µM | 19µM | n | 15µM
CCC(=O)N1Cc2ccccc2CC2(CCCN(Cc3ccccn3)C2)C1 (stereo not given) | x | n | n | n | x | n | x | x | x | x
CCc1cc(=O)n(CC(=O)Nc2ccc3c(c2)OCCO3)c(-c2cccc(F)c2)n1 | u | n | u | u | n | n | u | n | n | u
Cn1ncc2c(C(=O)Nc3cccc(Cl)c3)cc(-c3ccccc3C(F)(F)F)nc21 | x | x | u | n | x | x | x | x | x | x
CCC(=O)N1CCc2c(C(=O)NCc3cccnc3)cccc21 | n | n | n | n | n | n | x | x | x | x
O=C(NC1CCCCCC1)c1csc(N2CCN(c3ccccc3)CC2)n1 | u | n | u | u | n | n | 24µM | u | n | u
O=S(=O)(c1ccccc1)N1CCCC(Cn2c(C3CC3)nc3cccnc32)C1 (stereo not given) | n | n | u | u | n | n | x | x | x | x
COc1ccccc1-c1[nH]nc2ncc(C(=O)NCc3cccnc3)nc12 | x | x | x | x | x | x | 18µM | 7µM | n | n
CC(=O)N1CCN(C(=O)CCC2CCN(c3cc(NC4CC4)ncn3)CC2)CC1 | u | n | u | n | n | n | x | x | x | x
C=CCN(C)C(=O)[C@@H]1Cc2c[nH]c3cccc(c23)[C@H](CC(C)C)N1 | n | n | u | u | n | n | x | x | x | x
COc1cccc(-c2noc(CC3CCN(C(=O)CCCc4ccccc4)CC3)n2)c1 | u | n | u | u | n | u | u | u | n | 31µM
SMILES | hNpr1 antagonist | HEK293 viab | HEK cytotox | 3T3 cytotox | FLuc inh | SNCA expr inhib | NPR1 antag cnf | Npr2 selectivity | FLuc inh counter | GloSensor ctrl
Cc1ccc(NC(=O)Nc2ccccc2)c(=O)n1CC(=O)NCCN1CCCCC1 | n | n | n | n | n | n | x | x | x | x
Cc1nn2c(c1-c1ccccc1[S+](C)(=O)[O-])N(CCCc1ccccc1)CCC2 | 18µM | u | u | u | n | u | 5.6µM | 25µM | n | 4.4µM
O=c1n(-c2ccc(C(F)(F)F)cc2)nc2n1CCN(CC1CC1)C2 | x | n | u | n | x | n | x | x | x | x
O=C1c2c(nc(CNCc3ccccc3)n2Cc2ccccc2)NCCN1CCOc1ccccc1 | n | n | u | u | n | n | x | x | x | x
COc1ccc(N2CCN(C(=O)c3c(-c4cccnc4)cc(=O)n4c3CCCC4)CC2)cc1 | x | n | n | n | x | n | x | x | x | x
COc1ccc(C2(C(=O)NC3CCCc4c3[nH]c3ccccc43)CCOCC2)cc1 (stereo not given) | u | n | u | 39.8µM | n | n | 21.7µM | 15.3µM | n | n
Cc1nn2c(c1-c1ccccc1C(N)=O)N(CCCc1ccccc1)CCC2 | 1.1µM | u | 11µM | 11µM | n | 1.4µM | 2.8µM | u | n | 3.5µM
Cc1ccc2c(C)c(C(=O)N3CC[C@H](O)[C@@H](O)C3)oc2c1 | n | n | n | n | n | n | x | x | x | x
Cc1cc(C)c(S(=O)(=O)N2CC(c3nc(-c4ccncc4)no3)C2)c(C)c1 | 14µM | n | 45µM | u | n | n | 24µM | 22µM | n | 22µM
